# According to PubChem BioAssay (Tox21):
# Values without a mark were called inactive. Inconclusive results are not listed. Where a call stands in place of a potency, no number is given. Active and inactive are the calls of the source. Unless noted, the call rests on the fitted dose curve; in most records, active means well fitted curve in the direction sought with a large enough effect in the repeat runs; inconclusive means weak or mixed curves; inactive means no such curve, though single readings can be large; an effect the other way counts as inactive or inconclusive.
# Legend:
# [1] = A CellTox Green Cytotoxicity Assay to monitor cytotoxicity in HEK293 cells - 32 hour (AID 1224881); further: nearly all actives have a fitted effect of over 40% in size; further: potency means the concentration at half of the fitted maximal effect
# How it was run: (§1)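 Cells (HEK293, 600/well) and dye reagent are dispensed together. After 5 h at 37 C, 23 nL compound is pinned in. Plates stay at 37 C for 40 h with fluorescence read at 0h, 8h, 16h, 24h, 32h and 40h.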
# [2] = A CellTox Green Cytotoxicity Assay to monitor cytotoxicity in HepG2 cells - 0 hour (AID 1224882); further: nearly all actives have a fitted effect of over 35% in size
# How it was run: (§2)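 Cells and non-lytic dye reagent are dispensed together (600 HepG2 cells/well) and incubated 5 h before DMSO compound transfer. Kinetic fluorescence is then recorded in the same wells during 40 h at 37 C.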
# [3] = A CellTox Green Cytotoxicity Assay to monitor cytotoxicity in HepG2 cells - 32 hour (AID 1224883); further: nearly all actives have a fitted effect of over 50% in size; further: potency means the concentration at half of the fitted maximal effect
# How it was run: as §2
# [4] = A CellTox Green Cytotoxicity Assay to monitor cytotoxicity in HEK293 cells - 8 hour (AID 1224884); further: nearly all actives have a fitted effect of over 35% in size; further: potency means the concentration at half of the fitted maximal effect
# How it was run: as §1
# [5] = qHTS RealTime-Glo MT Cell Viability Assay in HEK293 cells - 24 hour (AID 1224886); further: nearly all actives have a fitted effect of over 50% in size; further: potency means the concentration at half of the fitted maximal effect; on activity change, negative = cytotoxicity: top concentration of the series differs between compounds
# How it was run: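 Reads taken at 0, 8, 16, 24, 32 and 40 h from the same wells. HEK293 cells (600/well) carried RealTime-Glo reagents from seeding, with compound added after a 5 h settle at 37 C.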
# [6] = qHTS RealTime-Glo MT Cell Viability Assay in HEK293 cells - 8 hour (AID 1224887); further: nearly all actives have a fitted effect of over 50% in size; further: potency means the concentration at half of the fitted maximal effect; on activity change, negative = cytotoxicity: top concentration of the series differs between compounds
# How it was run: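 Real-time viability in HEK293: signal arises when living cells convert a prosubstrate for NanoLuc in the medium, so luminescence tracks viable cell number. Compound (23 nL, DMSO) added 5 h post-seeding; kinetic reads at 0–40 h, 37 C.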
# [7] = A CellTox Green Cytotoxicity Assay to monitor cytotoxicity in HEK293 cells - 16 hour (AID 1224888); further: nearly all actives have a fitted effect of over 35% in size; further: potency means the concentration at half of the fitted maximal effect
# How it was run: as §1
# [8] = qHTS RealTime-Glo MT Cell Viability Assay in HepG2 cells - 0 hour (AID 1224889); further: nearly all actives have a fitted effect of over 50% in size
# How it was run: (§3)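 HepG2 suspension premixed with RealTime-Glo reagents is plated at 600 cells per well and left 5 h at 37 C/5% CO2. Compounds in DMSO then go in, and bioluminescence reflecting viable cell number is recorded over 40 h.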
# [9] = A CellTox Green Cytotoxicity Assay to monitor cytotoxicity in HepG2 cells - 8 hour (AID 1224890); further: nearly all actives have a fitted effect of over 45% in size
# How it was run: as §2
# [10] = qHTS assay to identify small molecule antagonists of the estrogen receptor alpha (ER-alpha) signaling pathway using the BG1 cell line in the presence of 0.1 nM 17-beta-estradiol - cell viability counter screen (AID 1259241); further: nearly all actives have a fitted effect of over 40% in size; further: potency means the concentration at half of the fitted maximal effect
# How it was run: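 CellTiter-Fluor read (30 min, 37C) on ER-alpha/ERE-luc VM7Luc4E2 cells; 22 hr compound treatment; agonist 0.1 nM E2 final; same-well multiplex.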
# [11] = qHTS assay to identify small molecule antagonists of the androgen receptor (AR) signaling pathway using the MDA cell line in the presence of 0.5 nM R1881 - cell viability counter screen (AID 1259242); further: nearly all actives have a fitted effect of over 45% in size; further: potency means the concentration at half of the fitted maximal effect
# How it was run: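 Steps: plate MDA-kb2 cells, rest 5 hr at 37C without CO2; pin in compounds in DMSO; add R1881 to 0.5 nM final; incubate 16 hr; add CellTiter-Fluor, 30 min; read fluorescence.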
# [12] = biological target: Estrogen receptor (Homo sapiens) (UniProt P03372); assay: qHTS assay to identify small molecule antagonists of the estrogen receptor alpha (ER-alpha) signaling pathway using the BG1 cell line in the presence of 0.1 nM 17-beta-estradiol (AID 1259244); further: nearly all actives have a fitted effect of over 50% in size; further: potency means the concentration at half of the fitted maximal effect
# How it was run: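 Antagonist mode: compounds in DMSO are pinned onto VM7Luc4E2 reporter cells, 0.1 nM final 17beta-estradiol is added, and after 22 h at 37C luciferase luminescence is measured with ONE-Glo.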
# [13] = qHTS assay to identify small molecule HDAC inhibitors (AID 1259364);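 further: wild-type HCT-116 cells with endogenous class I/II HDAC activity; top concentration of the series differs between compounds; nearly all actives have a fitted effect of over 45% in size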
# How it was run: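 Cells (HCT-116, wild type) are seeded at 1,500 per well, incubated overnight, treated with compound in DMSO for 2 hr, then developed with HDAC-Glo I/II reagent for 30 min at room temperature.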
# [14] = qHTS assay to identify small molecule HDAC inhibitors - cell viability counter screen (AID 1259365); further: nearly all actives have a fitted effect of over 50% in size; further: potency means the concentration at half of the fitted maximal effect; on activity change, negative = cytotoxicity: series mostly up to about 92 µM
# How it was run: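 To flag cytotoxic hits, 1,500 wild-type HCT-116 cells per well, plated the day before, receive test compounds for 2hr at 37 C before CellTiter-Glo reagent and a luminescence read.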
# [15] = qHTS assay to identify small molecule agonists of the sonic hedgehog signaling (Shh) pathway - cell viability counter screen (AID 1259366); further: nearly all actives have a fitted effect of over 50% in size; further: potency means the concentration at half of the fitted maximal effect
# How it was run: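 Fluorescence from CellTiter-Fluor reports live cells in this counter screen. NIH/3T3-derived Gli1-Luc reporter cells receive test compounds for 24hr at 37C; reagent goes in at 23hr.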
# [16] = qHTS assay to identify small molecule antagonists of the sonic hedgehog signaling (Shh) pathway - cell viability counter screen (AID 1259367); further: nearly all actives have a fitted effect of over 55% in size; further: potency means the concentration at half of the fitted maximal effect
# How it was run: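 Tox21 library chemicals were tested on a Gli1-Luc NIH/3T3 clone (2,000 cells/well) stimulated by conditioned medium; viability was quantified as fluorescence from CellTiter-Fluor reagent added at 23 hr.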
# [17] = qHTS assay to identify small molecule agonists of the sonic hedgehog signaling (Shh) pathway (AID 1259368; calls by dose curve;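 further: NIH/3T3-derived 3T3Gli1-Luc cells carrying a stable Gli1-driven firefly luciferase reporter; series mostly up to about 92 µM; nearly all actives have a fitted effect of over 15% in size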)
# How it was run: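 Cells of a mouse NIH/3T3 clone stably expressing luciferase under the Gli1 transcriptional response element are exposed to test chemicals for 24 hr at 37 C. Pathway activation is detected as a rise in luminescence.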
# [18] = biological target: Androgen receptor (Homo sapiens) (UniProt P10275); assay: qHTS assay to identify small molecule antagonists of the androgen receptor (AR) signaling pathway using the MDA cell line in the presence of 0.5 nM R1881 (AID 1259243); further: nearly all actives have a fitted effect of over 50% in size
# How it was run: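 Stably transfected MDA-kb2 cells express luciferase from an MMTV promoter bearing both AR and GR response elements. Compounds plus 0.5 nM R1881 (final) were incubated 16 hr at 37C without CO2, then luminescence measured.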
# [19] = qHTS assay to identify small molecule phospholipidosis (PLD) inducers (AID 1259344; active means well fitted curve in the direction sought with a large enough effect; an effect the other way counts as inactive or inconclusive)
# How it was run: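 Image-based: LipidTOX Red pit count/intensity per well and per cell; HepG2, 24 h compound at 37 C, PFA fixation, Hoechst counterstain.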
# [20] = qHTS RealTime-Glo MT Cell Viability Assay in HepG2 cells - 16 hour (AID 1224885); further: nearly all actives have a fitted effect of over 50% in size
# How it was run: as §3
# Androgen receptor (Homo sapiens), sequence (P10275 whole entry, looked up): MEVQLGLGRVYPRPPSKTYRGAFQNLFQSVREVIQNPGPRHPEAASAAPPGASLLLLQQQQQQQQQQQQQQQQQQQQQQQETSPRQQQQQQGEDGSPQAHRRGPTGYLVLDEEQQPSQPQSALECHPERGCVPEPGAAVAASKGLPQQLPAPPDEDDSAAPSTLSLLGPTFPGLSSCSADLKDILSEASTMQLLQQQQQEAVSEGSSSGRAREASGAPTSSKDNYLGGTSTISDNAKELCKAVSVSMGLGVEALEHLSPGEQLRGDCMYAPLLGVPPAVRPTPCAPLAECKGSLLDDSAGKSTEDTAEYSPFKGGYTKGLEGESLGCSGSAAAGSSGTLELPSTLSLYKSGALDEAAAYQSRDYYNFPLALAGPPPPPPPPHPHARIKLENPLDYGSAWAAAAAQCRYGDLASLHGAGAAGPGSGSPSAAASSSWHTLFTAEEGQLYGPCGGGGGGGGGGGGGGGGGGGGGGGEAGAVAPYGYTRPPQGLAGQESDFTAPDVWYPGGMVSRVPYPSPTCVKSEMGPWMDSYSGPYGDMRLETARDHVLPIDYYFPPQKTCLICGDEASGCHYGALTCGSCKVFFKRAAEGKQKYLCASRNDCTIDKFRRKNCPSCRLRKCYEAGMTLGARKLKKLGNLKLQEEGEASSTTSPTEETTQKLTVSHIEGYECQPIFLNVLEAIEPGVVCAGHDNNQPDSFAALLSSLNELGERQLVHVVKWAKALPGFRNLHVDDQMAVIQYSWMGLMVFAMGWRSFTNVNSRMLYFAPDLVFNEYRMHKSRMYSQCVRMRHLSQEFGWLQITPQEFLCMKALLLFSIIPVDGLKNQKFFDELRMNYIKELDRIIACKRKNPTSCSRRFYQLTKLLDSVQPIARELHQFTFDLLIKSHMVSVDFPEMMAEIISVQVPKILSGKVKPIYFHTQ
# Estrogen receptor (Homo sapiens), sequence (P03372 whole entry, looked up): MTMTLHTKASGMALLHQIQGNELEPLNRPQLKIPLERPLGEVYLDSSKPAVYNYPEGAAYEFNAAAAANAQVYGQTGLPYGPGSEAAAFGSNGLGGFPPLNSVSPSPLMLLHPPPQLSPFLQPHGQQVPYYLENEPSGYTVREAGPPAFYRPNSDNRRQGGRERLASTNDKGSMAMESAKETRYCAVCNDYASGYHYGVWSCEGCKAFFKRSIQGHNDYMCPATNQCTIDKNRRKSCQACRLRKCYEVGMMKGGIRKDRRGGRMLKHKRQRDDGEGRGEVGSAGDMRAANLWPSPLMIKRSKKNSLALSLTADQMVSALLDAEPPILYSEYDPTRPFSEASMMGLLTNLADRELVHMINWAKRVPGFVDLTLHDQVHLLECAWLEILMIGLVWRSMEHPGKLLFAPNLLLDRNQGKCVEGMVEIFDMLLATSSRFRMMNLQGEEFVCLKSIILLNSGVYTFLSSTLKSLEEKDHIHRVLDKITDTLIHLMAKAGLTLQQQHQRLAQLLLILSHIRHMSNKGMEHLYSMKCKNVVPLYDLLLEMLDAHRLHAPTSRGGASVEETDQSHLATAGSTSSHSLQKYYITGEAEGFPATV
structure (smiles),measurement,setting,value
COc1cc(C)ccc1O,Potency,[1],inactive
same,Potency,[2],inactive
same,Potency,[3],inactive
same,Potency,[4],inactive
same,Potency,[5],inactive
same,Potency,[6],inactive
same,Potency,[7],inactive
same,Potency,[8],inactive
same,Potency,[9],inactive
same,Potency,[10],inactive
same,Potency,[11],inactive
same,Potency,[12],inactive
same,Potency,[13],inactive
same,Potency,[14],inactive
same,Potency,[15],inactive
same,Potency,[16],inactive
same,Potency,[17],inactive
CCCC1CCC(=O)CC1,Potency,[1],inactive
same,Potency,[2],inactive
same,Potency,[3],inactive
same,Potency,[4],inactive
same,Potency,[5],inactive
same,Potency,[6],inactive
same,Potency,[7],inactive
same,Potency,[8],inactive
same,Potency,[9],inactive
same,Potency,[10],inactive
same,Potency,[11],inactive
same,Potency,[12],inactive
same,Potency,[13],inactive
same,Potency,[14],inactive
same,Potency,[15],inactive
same,Potency,[16],inactive
same,Potency,[17],inactive
CNC(=O)c1ccccc1Sc1ccc2c(/C=C/c3ccccn3)n[nH]c2c1,Potency,[1],inactive
same,Potency,[2],inactive
same,Potency,[3],inactive
same,Potency,[4],inactive
same,Potency,[5],7.56 µM (active)
same,Potency,[7],inactive
same,Potency,[9],inactive
same,Potency,[10],inactive
same,Potency,[15],13.3 µM (active)
same,Potency,[17],inactive
ClCCl,Potency,[1],inactive
same,Potency,[2],inactive
same,Potency,[3],inactive
same,Potency,[4],inactive
same,Potency,[5],inactive
same,Potency,[6],inactive
same,Potency,[7],inactive
same,Potency,[8],inactive
same,Potency,[9],inactive
same,Potency,[10],inactive
same,Potency,[11],inactive
same,Potency,[18],inactive
same,Potency,[12],inactive
same,Potency,[13],inactive
same,Potency,[15],inactive
same,Potency,[16],inactive
same,Potency,[17],inactive
O=C(O)c1cc(=O)c2ccccc2o1,Potency,[1],inactive
same,Potency,[2],inactive
same,Potency,[3],inactive
same,Potency,[4],inactive
same,Potency,[5],inactive
same,Potency,[6],inactive
same,Potency,[7],inactive
same,Potency,[8],inactive
same,Potency,[9],inactive
same,Potency,[10],inactive
same,Potency,[11],inactive
same,Potency,[12],inactive
same,Potency,[19],inactive
same,Potency,[13],inactive
same,Potency,[14],inactive
same,Potency,[15],inactive
same,Potency,[16],inactive
same,Potency,[17],inactive
CC(C)=CCC1=C(O)c2ccccc2C(=O)C1=O,Potency,[1],inactive
same,Potency,[2],inactive
same,Potency,[3],inactive
same,Potency,[4],inactive
same,Potency,[20],inactive
same,Potency,[7],inactive
same,Potency,[8],inactive
same,Potency,[9],inactive
same,Potency,[18],inactive
same,Potency,[13],inactive
same,Potency,[14],inactive
same,Potency,[17],inactive
CCCCCCCCCCCCOCCOCCOCCOCCOCCOCCOCCOCCOCCO,Potency,[1],10.7 µM (active)
same,Potency,[2],inactive
same,Potency,[3],23.9 µM (active)
same,Potency,[4],16.9 µM (active)
same,Potency,[5],5.35 µM (active)
same,Potency,[6],10.7 µM (active)
same,Potency,[7],12 µM (active)
same,Potency,[8],inactive
same,Potency,[10],13.3 µM (active)
same,Potency,[11],21.1 µM (active)
same,Potency,[12],6.68 µM (active)
same,Potency,[19],inactive
same,Potency,[13],inactive
same,Potency,[14],inactive
same,Potency,[15],inactive
same,Potency,[17],inactive
CC(C)Cn1cnc2c(N)nc3ccccc3c21,cytotoxicity increase,[1],3.99% [at 15.8 µM]
same,cytotoxicity,[2],-9.84% [at 15.8 µM]
same,cytotoxicity increase,[3],-12% [at 15.8 µM]
same,cytotoxicity increase,[4],2.79% [at 15.8 µM]
same,activity change,[7],"2.2% [at 15.8 µM, active compounds read high]"
same,"activity change, negative = cytotoxicity",[8],12.8% [at 15.8 µM]
same,cytotoxicity increase,[9],-11.4% [at 15.8 µM]
same,"activity change, negative = cytotoxicity",[10],3.02% [at 19 µM]
same,"viability change, negative = cytotoxic",[11],-4.33% [at 19 µM]
same,"activity change, negative = inhibition",[12],-22.8% [at 19 µM]
same,Potency,[19],inactive
same,"activity change, negative = inhibition",[13],-5.48% [at 19 µM]
same,"activity change, negative = cytotoxicity",[14],0.199% [at 19 µM]
same,"viability change, negative = cytotoxic",[15],8.98% [at 19 µM]
same,"viability change, negative = cytotoxic",[16],4.21% [at 19 µM]
CN(C)Cc1ccccc1O,Potency,[1],inactive
same,Potency,[2],inactive
same,Potency,[3],inactive
same,Potency,[4],inactive
same,Potency,[5],inactive
same,Potency,[6],inactive
same,Potency,[7],inactive
same,Potency,[8],inactive
same,Potency,[9],inactive
same,Potency,[10],inactive
same,Potency,[11],inactive
same,Potency,[18],inactive
same,Potency,[12],inactive
same,Potency,[13],inactive
same,Potency,[14],inactive
same,Potency,[15],inactive
same,Potency,[16],inactive
same,Potency,[17],inactive
COC(C)=O,Potency,[1],inactive
same,Potency,[2],inactive
same,Potency,[3],inactive
same,Potency,[4],inactive
same,Potency,[5],inactive
same,Potency,[6],inactive
same,Potency,[7],inactive
same,Potency,[8],inactive
same,Potency,[9],inactive
same,Potency,[10],inactive
same,Potency,[11],inactive
same,Potency,[12],inactive
same,Potency,[19],inactive
same,Potency,[13],inactive
same,Potency,[14],inactive
same,Potency,[15],inactive
same,Potency,[16],inactive
same,Potency,[17],inactive
O=C(O)c1cc(O)c2ccccc2c1O,Potency,[1],21.9 µM (active)
same,Potency,[2],inactive
same,Potency,[3],24.5 µM (active)
same,Potency,[4],inactive
same,Potency,[5],43.6 µM (active)
same,Potency,[6],17.4 µM (active)
same,Potency,[7],inactive
same,Potency,[9],inactive
same,Potency,[10],34.4 µM (active)
same,Potency,[11],54.5 µM (active)
same,Potency,[12],27.3 µM (active)
same,Potency,[14],21.7 µM (active)
same,Potency,[15],9.69 µM (active)
same,Potency,[16],13.7 µM (active)
same,Potency,[17],inactive
CCn1c2ccccc2c2cc([N+](=O)[O-])ccc21,Potency,[1],inactive
same,Potency,[2],inactive
same,Potency,[3],inactive
same,Potency,[4],inactive
same,Potency,[7],inactive
same,Potency,[8],inactive
same,Potency,[9],inactive
same,Potency,[10],inactive
same,Potency,[11],inactive
same,Potency,[12],inactive
same,Potency,[13],inactive
same,Potency,[14],inactive
same,Potency,[15],inactive
same,Potency,[16],inactive
same,Potency,[17],inactive
CCO[Si](OCC)(OCC)OCC,Potency,[1],inactive
same,Potency,[2],inactive
same,Potency,[3],inactive
same,Potency,[4],inactive
same,Potency,[5],inactive
same,Potency,[6],inactive
same,Potency,[7],inactive
same,Potency,[8],inactive
same,Potency,[9],inactive
same,Potency,[10],inactive
same,Potency,[11],inactive
same,Potency,[12],inactive
same,Potency,[13],inactive
same,Potency,[14],inactive
same,Potency,[15],inactive
same,Potency,[16],inactive
same,Potency,[17],inactive
C=CCn1c(=O)n(CC=C)c(=O)n(CC=C)c1=O,Potency,[1],inactive
same,Potency,[2],inactive
same,Potency,[3],inactive
same,Potency,[4],inactive
same,Potency,[5],inactive
same,Potency,[6],inactive
same,Potency,[7],inactive
same,Potency,[9],inactive
same,Potency,[10],inactive
same,Potency,[11],inactive
same,Potency,[13],inactive
same,Potency,[14],inactive
same,Potency,[15],inactive
same,Potency,[16],inactive
same,Potency,[17],inactive
[Cu+],Potency,[1],inactive
same,Potency,[2],inactive
same,Potency,[3],inactive
same,Potency,[4],inactive
same,Potency,[20],inactive
same,Potency,[6],inactive
same,Potency,[7],inactive
same,Potency,[9],inactive
same,Potency,[10],inactive
same,Potency,[11],inactive
same,Potency,[12],inactive
same,Potency,[13],inactive
same,Potency,[14],inactive
same,Potency,[15],inactive
same,Potency,[17],inactive
